Data on five compounds can be found in PubChem BioAssay (EPA / NIEHS).

Common to all, as to settings: mRNA level, 48 h; actives raise or lower the signal
Read-out in experiment [1]: Bcl-2 (BAD) gene, BAD (gene 572)
In words: LTEA_HepaRG_BAD: Life Technologies and Expression Analysis (LTEA) Assay for Bcl-2 (BAD) gene using HepaRG (AID 2283469). Summed up:
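BAD transcript change, measured by qRT-PCR against three housekeeping genes and fitted in both directions relative to 0.5% DMSO, after 48 h chemical treatment of human HepaRG liver cells at concentrations up to 100 uM.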

Read-out in experiment [2]: Bcl-2 (BAX) gene, BAX (gene 581)
The experiment in a line: LTEA_HepaRG_BAX: Life Technologies and Expression Analysis (LTEA) Assay for Bcl-2 (BAX) gene using HepaRG (AID 2283470). The method in brief:
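Concentration-response endpoint fitted in both directions relative to 0.5% DMSO vehicle. Human HepaRG cultures receive test chemicals for 48 h at up to 100 uM; BAX mRNA is quantified by qRT-PCR against housekeeping genes.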

Read-out in experiment [3]: Alpha-fetoprotein (AFP) gene, AFP (gene 174)
In words: LTEA_HepaRG_AFP: Life Technologies and Expression Analysis (LTEA) Assay for Alpha-fetoprotein (AFP) gene using HepaRG (AID 2283472).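 On AC50: AFP transcript by TaqMan qRT-PCR normalized to ACTB GAPDH and POLR2A.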 Summed up: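 After a 48 h plating period, cells are moved to serum-free induction medium and dosed in duplicate (100 uM maximum, half-log dilutions, 0.5% DMSO) for another 48 h. Total RNA goes to TaqMan qRT-PCR; AFP signal is housekeeping-normalized.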

Read-out in the next experiment: BCL2L11 (gene 10018)
The experiment in a line: LTEA_HepaRG_BCL2L11: Life Technologies and Expression Analysis (LTEA) Assay for Bcl-2 (BCL2L11) gene using HepaRG (AID 2283473). Summed up: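 Cells were plated, cultured 48 h, switched to serum-free induction medium, then dosed in duplicate for 48 h at eight half-log concentrations up to 100 uM. Lysates underwent RNA isolation and TaqMan qRT-PCR; gain or loss versus DMSO was fitted.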

Read-out in experiment [4]: Apolipoprotein A-V (APOA5) gene, APOA5 (gene 116519)
The experiment in a line: LTEA_HepaRG_APOA5: Life Technologies and Expression Analysis (LTEA) Assay for Apolipoprotein A-V (APOA5) gene using HepaRG (AID 2283474). The method in brief:
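Human liver HepaRG cells are treated 48 h with test chemicals (100 uM top, half-log dilutions, 0.5% DMSO). APOA5 mRNA induction or loss is measured by qRT-PCR relative to vehicle.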

Read-out in experiment [5]: Apoptosis regulator Bcl-2 (Homo sapiens) (UniProt P10415)
In words: LTEA_HepaRG_BCL2: Life Technologies and Expression Analysis (LTEA) Assay for Bcl-2 gene using HepaRG (AID 2283475).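 Further: BCL2 transcript by TaqMan qRT-PCR normalised to ACTB GAPDH and POLR2A.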 The method in brief:
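Expression change of BCL2 mRNA in HepaRG after 48 h dosing, quantified by TaqMan qRT-PCR against three endogenous controls. Concentration-response used eight points up to 100 uM, vehicle 0.5% DMSO.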

Read-out in experiment [6]: Bcl-2 (BID) gene, BID (gene 637)
In words: LTEA_HepaRG_BID: Life Technologies and Expression Analysis (LTEA) Assay for Bcl-2 (BID) gene using HepaRG (AID 2283476). The method in brief: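 Gain or loss of BID expression is fitted relative to 0.5% DMSO vehicle. Human HepaRG liver cells received a 48 h chemical exposure over an eight-point concentration range.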

Read-out in the next experiment: Caspase-3 (Homo sapiens) (UniProt P42574)
The experiment in a line: LTEA_HepaRG_CASP3: Life Technologies and Expression Analysis (LTEA) Assay for cysteine-aspartic acid protease (CASP3) using HepaRG (AID 2283477). The method in brief:
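In HepaRG liver cells dosed for 48 h at up to 100 uM (eight-point, duplicate), CASP3 expression changes are scored by qRT-PCR. Activity is fitted in both directions with 0.5% DMSO as baseline.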

Read-out in experiment [7]: Cytochrome P450 (CYP24A1), CYP24A1 (gene 1591)
The experiment in a line: LTEA_HepaRG_CYP24A1: Life Technologies and Expression Analysis (LTEA) Assay for Cytochrome P450 (CYP24A1) using HepaRG (AID 2283478). The method in brief:
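Human liver HepaRG cultures receive each chemical for 48 h across an eight-point half-log series topping at 100 uM in 0.5% DMSO. Induction or suppression of CYP24A1 mRNA is scored relative to vehicle after housekeeping-gene normalization.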

Read-out in experiment [8]: Cytochrome P450 (CYP1A2), CYP1A2 (gene 1544)
In words: LTEA_HepaRG_CYP1A2: Life Technologies and Expression Analysis (LTEA) Assay for Cytochrome P450 (CYP1A2) using HepaRG (AID 2283479). The method in brief:
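Assesses CYP1A2 mRNA in human HepaRG liver cells after 48 h chemical exposure at up to 100 uM. Values come from qRT-PCR with bidirectional curve fitting relative to DMSO.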

Read-out in experiment [9]: cysteine-aspartic acid protease (CASP8), CASP8 (gene 841)
In words: LTEA_HepaRG_CASP8: Life Technologies and Expression Analysis (LTEA) Assay for cysteine-aspartic acid protease (CASP8) using HepaRG (AID 2283480). The method in brief: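 HepaRG, 48 h exposure, duplicate wells; 8 conc, half-log from 100 uM, 0.5% DMSO. Serum-free induction medium. CASP8 mRNA by TaqMan qRT-PCR, norm. ACTB/GAPDH/POLR2A; gain/loss fitted vs DMSO.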

Read-out in experiment [10]: Cytochrome P450 (CYP2B6), CYP2B6 (gene 1555)
In words: LTEA_HepaRG_CYP2B6: Life Technologies and Expression Analysis (LTEA) Assay for Cytochrome P450 (CYP2B6) using HepaRG (AID 2283481). Summed up:
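Using 48 h treatment of HepaRG cells in serum-free induction medium, concentrations spanned half-log steps from 100 uM in 0.5% DMSO vehicle. CYP2B6 mRNA induction or loss is scored by qRT-PCR against DMSO.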

Read-out in experiment [11]: Cytochrome P450 2C19 (Homo sapiens) (UniProt P33261)
In words: LTEA_HepaRG_CYP2C19: Life Technologies and Expression Analysis (LTEA) Assay for CYP2C19 using HepaRG (AID 2283482). Summed up: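 Human HepaRG liver cells received test chemicals for 48 h (highest 100 uM, half-log dilutions in 0.5% DMSO). CYP2C19 mRNA induction or loss is read by multiplexed qRT-PCR and fitted in both directions versus vehicle.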

Read-out in the next experiment: CYP2C8 (gene 1558)
In words: LTEA_HepaRG_CYP2C8: Life Technologies and Expression Analysis (LTEA) Assay for CYP2C8 using HepaRG (AID 2283483). The method in brief: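 CYP2C8 mRNA induction or loss, by qRT-PCR normalized to ACTB/GAPDH/POLR2A, is read in HepaRG cells after 48 h treatment. Concentrations run from 100 uM down in half-log dilutions, with 0.5% DMSO as vehicle and baseline.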

Read-out in another experiment: CYP2C9 (gene 1559)
The experiment in a line: LTEA_HepaRG_CYP2C9: Life Technologies and Expression Analysis (LTEA) Assay for CYP2C9 using HepaRG (AID 2283484). Summed up: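 Cells plated 48 h, switched to serum-free induction medium, then treated in duplicate for 48 h at eight concentrations (max 100 uM, 0.5% DMSO). RNA then analysed by qRT-PCR for CYP2C9; curves fitted in both directions relative to DMSO.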

Read-out in the next experiment: CYP2E1 (gene 1571)
In words: LTEA_HepaRG_CYP2E1: Life Technologies and Expression Analysis (LTEA) Assay for CYP2E1 using HepaRG (AID 2283485). The method in brief: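 Differentiated HepaRG cells were treated in duplicate for 48 h with chemicals in 0.5% DMSO, from 100 uM downward in half-log dilutions. RNA was then analysed by qRT-PCR for CYP2E1 induction or loss.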

Read-out in the next experiment: CYP4A11 (gene 1579)
In words: LTEA_HepaRG_CYP4A11: Life Technologies and Expression Analysis (LTEA) Assay for CYP4A11 using HepaRG (AID 2283486). Summed up: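 Readout is CYP4A11 mRNA induction or suppression (qRT-PCR, ACTB/GAPDH/POLR2A normalization) in human HepaRG cells after 48 h chemical treatment, concentrations to 100 uM in 0.5% DMSO, fitted bidirectionally against vehicle.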

Read-out in experiment [12]: Cytochrome P450 3A4 (Homo sapiens) (UniProt P08684)
The experiment in a line: LTEA_HepaRG_CYP3A4: Life Technologies and Expression Analysis (LTEA) Assay for CYP3A4 using HepaRG (AID 2283487). Summed up:
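Differentiated HepaRG cells in serum-free induction medium exposed in duplicate for 48 h to 8 half-log concentrations up to 100 uM in 0.5% DMSO. CYP3A4 mRNA measured by qRT-PCR normalized to ACTB, GAPDH and POLR2A; bidirectional fit versus DMSO.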

By AC50 is commonly meant the concentration at which the activity in the assay is half-maximal.

Each structure is given as a SMILES string. Calls of active or inactive are those of the source. How the source made its calls: active means hit-call score of the fitted dose curve at least 0.9, where 1 is the maximum; inactive means score below 0.9.

Chain of Cytochrome P450 2C19 (Homo sapiens) (P33261 whole entry, looked up): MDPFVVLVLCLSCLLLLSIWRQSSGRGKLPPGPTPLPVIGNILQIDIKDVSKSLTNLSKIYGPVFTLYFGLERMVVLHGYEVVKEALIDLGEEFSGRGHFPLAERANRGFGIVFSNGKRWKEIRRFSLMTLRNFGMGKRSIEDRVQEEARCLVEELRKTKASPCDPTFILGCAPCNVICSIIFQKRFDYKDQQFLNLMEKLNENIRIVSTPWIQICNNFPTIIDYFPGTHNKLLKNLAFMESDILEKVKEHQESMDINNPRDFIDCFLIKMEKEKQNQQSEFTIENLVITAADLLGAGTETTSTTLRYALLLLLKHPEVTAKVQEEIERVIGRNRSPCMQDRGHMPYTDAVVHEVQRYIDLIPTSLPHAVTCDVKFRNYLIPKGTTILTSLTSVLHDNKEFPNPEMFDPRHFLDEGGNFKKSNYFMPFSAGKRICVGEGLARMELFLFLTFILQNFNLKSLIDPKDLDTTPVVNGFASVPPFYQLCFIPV
Chain of Cytochrome P450 3A4 (Homo sapiens) (P08684 whole entry, looked up): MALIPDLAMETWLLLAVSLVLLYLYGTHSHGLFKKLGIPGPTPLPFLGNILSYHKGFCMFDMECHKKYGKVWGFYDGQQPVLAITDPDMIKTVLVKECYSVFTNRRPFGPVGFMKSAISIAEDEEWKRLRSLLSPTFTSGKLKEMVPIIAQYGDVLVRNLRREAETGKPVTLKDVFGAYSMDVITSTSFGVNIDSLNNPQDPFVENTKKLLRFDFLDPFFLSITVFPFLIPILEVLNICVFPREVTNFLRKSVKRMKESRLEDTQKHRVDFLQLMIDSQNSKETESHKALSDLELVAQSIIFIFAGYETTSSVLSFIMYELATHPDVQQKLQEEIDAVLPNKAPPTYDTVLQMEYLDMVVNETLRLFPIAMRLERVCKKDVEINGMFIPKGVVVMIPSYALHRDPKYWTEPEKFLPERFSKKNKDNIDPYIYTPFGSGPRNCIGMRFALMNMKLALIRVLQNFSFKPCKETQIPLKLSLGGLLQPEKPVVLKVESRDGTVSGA
Chain of Caspase-3 (Homo sapiens) (P42574 whole entry, looked up): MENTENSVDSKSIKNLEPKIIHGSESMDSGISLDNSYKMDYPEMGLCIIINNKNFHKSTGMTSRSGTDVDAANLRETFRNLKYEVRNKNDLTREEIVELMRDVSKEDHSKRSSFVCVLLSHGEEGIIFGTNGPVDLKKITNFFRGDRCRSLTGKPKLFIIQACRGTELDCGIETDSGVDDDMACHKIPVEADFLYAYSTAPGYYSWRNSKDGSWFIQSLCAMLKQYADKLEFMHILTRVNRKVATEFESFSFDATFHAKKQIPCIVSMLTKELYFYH
Chain of Apoptosis regulator Bcl-2 (Homo sapiens) (P10415 whole entry, looked up): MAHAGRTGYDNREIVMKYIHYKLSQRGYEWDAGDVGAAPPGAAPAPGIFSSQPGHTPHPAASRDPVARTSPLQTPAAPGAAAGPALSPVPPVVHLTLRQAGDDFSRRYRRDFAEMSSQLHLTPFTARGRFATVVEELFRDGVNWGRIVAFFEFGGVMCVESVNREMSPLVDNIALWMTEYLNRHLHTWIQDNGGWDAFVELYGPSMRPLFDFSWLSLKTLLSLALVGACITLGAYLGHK

For `CSc1nc(NC(C)C)nc(NC(C)C)n1`, the outcome (in [1]; in experiment [2]; with BCL2L11 (gene 10018); in [5]; in [6]; in the experiment with Caspase-3 (Homo sapiens)) was inactive. The compound was called inactive (in experiment [7]; in experiment [8]; in experiment [9]; with CYP2C8 (gene 1558)). In addition, the AC50 in experiment [3] was 50 µM (active); in experiment [4] it was 50 µM (active); in experiment [10], 1.31 µM (active); in experiment [11] it was 1.96 µM (active); in the experiment with CYP2C9 (gene 1559) it was 85.9 µM (active); in the experiment with CYP2E1 (gene 1571), 39.1 µM (active). Also, the AC50 in the experiment with CYP4A11 (gene 1579) was 31 µM (active); in [12] it was 1.46 µM (active).
With `CCCOCC(=Nc1ccc(Cl)cc1C(F)(F)F)n1ccnc1`, the result (in experiment [1]; with BCL2L11 (gene 10018); in [4]; in [5]; in [6]; in the experiment with Caspase-3 (Homo sapiens)) was inactive. The result in [7], in [8] and in [9] was inactive. The AC50 in experiment [2] is 21.7 µM (active); in [3], 15.8 µM (active); in experiment [10] it was 30.4 µM (active); in experiment [11], 32.5 µM (active); with CYP2C8 (gene 1558), 25.7 µM (active); in the experiment with CYP2C9 (gene 1559), 20.3 µM (active). For the same compound, the AC50 with CYP2E1 (gene 1571) was 13.2 µM (active); in the experiment with CYP4A11 (gene 1579), 23 µM (active); in [12] it was 73.5 µM (active).
For the compound `CSc1nnc(C(C)(C)C)c(=O)n1N`, the result (in experiment [1]; in experiment [2]; in [3]; with BCL2L11 (gene 10018); in experiment [4]; in experiment [5]) was inactive. Moreover, the result (in experiment [6]; with Caspase-3 (Homo sapiens); in [7]; in experiment [8]; in experiment [9]; in the experiment with CYP2C8 (gene 1558)) was inactive. Besides, the compound was classed as inactive (with CYP2C9 (gene 1559); with CYP4A11 (gene 1579); in [12]). Besides, the AC50 in experiment [10] is 14.6 µM (active); in experiment [11], 9.92 µM (active); in the experiment with CYP2E1 (gene 1571) it was 23.2 µM (active).
In the case of `CCc1cnc(C2=NC(C)(C(C)C)C(=O)N2)c(C(=O)O)c1` (stereo not given), the result (in experiment [1]; in [2]; in [3]; in the experiment with BCL2L11 (gene 10018); in experiment [4]; in experiment [5]) was inactive. Moreover, the result (in experiment [6]; in the experiment with Caspase-3 (Homo sapiens); in experiment [7]; in experiment [8]; in experiment [9]; in experiment [10]) was inactive. The compound was called inactive (in experiment [11]; with CYP2C8 (gene 1558); with CYP2C9 (gene 1559); with CYP2E1 (gene 1571); with CYP4A11 (gene 1579); in experiment [12]).
Take `S=C1NCCN1`: the outcome (in experiment [1]; in experiment [2]; in experiment [3]; with BCL2L11 (gene 10018); in experiment [4]; in experiment [5]) was inactive. Besides, the outcome (in [6]; in the experiment with Caspase-3 (Homo sapiens); in experiment [7]; in experiment [8]; in experiment [9]; in experiment [11]) was inactive. The result (in the experiment with CYP2C8 (gene 1558); in the experiment with CYP2C9 (gene 1559); in the experiment with CYP2E1 (gene 1571); in the experiment with CYP4A11 (gene 1579); in [12]) was inactive. For the same compound, the AC50 in experiment [10] is 10.3 µM (active).
